Results: PubChem BioAssay AID493073 (Broad Institute, 2011)
In all, about 1,200 compounds went through this assay and about 810 (68%) were called active. How the calls were made is not given here. The set was probably picked from earlier hits. Only a sample is shown. Entries with a potency or affinity are not part of this list.

Test: TRPM1 promoter luciferase signal decrease, dose response, MITF inhibitor project, cell-based, SK-MEL-5, cherry-picked, set 3 (AID 493073)
Settings: SK-MEL-5 TRPM1 promoter luciferase, 24 h; series mostly up to 35 µM

outcome, inactive:
Cc1ccc(NC(=O)Cc2noc3ccccc23)cc1
C=CCNC(=O)c1ccc2nc(Cc3ccc(OC)cc3)oc2c1
Cc1c(C(=O)Nc2ccc(S(=O)(=O)N(C)C3CCN(C)CC3)cc2)oc2c(Cl)cccc12
c1ccc(CSc2nnc(-c3ccco3)n2Cc2ccco2)cc1
Cc1cccc(NC(=O)Cc2ccc(Br)cc2)n1
O=C(NC1CC1)C1CCN(S(=O)(=O)c2ccc(Cl)c([N+](=O)[O-])c2)CC1
CN(c1ccc(O)cc1)c1nc(O)c(C2=c3ccccc3=NC2=O)s1
CCOC(=O)c1cc(-c2ccc(OC)cc2)n[nH]1
COc1c(C)cccc1C(=O)Nc1ccc(N2CCN(S(C)(=O)=O)CC2)cc1
Cc1ccc2oc(Nc3nc(C)c(C)c(C)n3)nc2c1
Cc1c(OCC(=O)NC2CC(C)(C)NC(C)(C)C2)ccc2c1oc(=O)c1ccccc12
O=C1c2ccccc2C(=O)N1CCSc1ccccc1
COc1cc(OC)cc(C(=O)Nc2ccc3c(c2)OCCO3)c1
CN(C)CCNC(=O)/C(=C/c1ccc(-c2ccc(Cl)cc2)o1)NC(=O)c1ccccc1
CN(C)/C=N/c1ncc(C(=O)c2ccccc2)s1
C(=N\Nc1cc(N2CCCCC2)ncn1)/c1ccco1
Cc1csc(N/N=C/c2ccc([N+](=O)[O-])cc2)n1
CC(=O)c1sc(N/N=C\c2ccc(N(C)C)cc2)nc1C
COc1ccc(-c2csc(N(C)C(=O)c3ccco3)n2)cc1
O=C(/C=C/c1ccccc1Cl)NC1CCCCC1
N#C/C(=C\c1cccs1)C(=O)NCC1CCCO1 (stereo not drawn)
N#C/C(=C\c1c[nH]c2ccccc12)C(=O)NC1CC1
CCC1CCCCN1CCCNC(=O)c1cn(CC)c2ccc(S(=O)(=O)N(C)C3CCCCC3)cc2c1=O (stereo not drawn)
O=C(Cn1nnc(-c2ccccc2Cl)n1)N1CCCCC1
COc1ccc(CCC(=O)N2CCc3ccccc32)cc1
Cc1ccc(C(=O)NC2=NCCS2)cc1Cl
Cc1ccc(C(=O)Nc2ccccc2Cl)cc1
COc1ccc2c(c1OC)C(=O)N(c1ccc(C)cc1)C2
ClC1(Cl)CC1CSc1nnc(-c2ccncc2)o1 (stereo not drawn)
CCC(=O)NCCc1nc2cc(NC(=O)c3cccc([N+](=O)[O-])c3)ccc2n1C
O=C(Nc1nnc(Cc2ccccc2)s1)c1ccccc1
CC1(C)Cc2c(sc(NC(=O)Nc3ccccc3)c2C(N)=O)CO1
COC(=O)c1c(NC(=O)c2nc3ccccc3s2)sc2c1CC(C)(C)NC2(C)C
CCC(=O)Nc1cc(C(=O)OCC(=O)c2ccccc2Cl)ccc1C
N#Cc1cnn2cc(CCN3CCOCC3)c(-c3ccc(F)cc3)nc12
CC(C)N1C(=O)S/C(=C\c2ccc(-c3ccc(Cl)c(C(=O)O)c3)o2)C1=O
OCC1CCCC(n2cnc3c(=S)nc[nH]c32)O1 (stereo not drawn)
O=C(Nc1ccccc1Cl)Nc1cccc2cccnc12
O=C(c1cc2ccccc2oc1=O)N1CCN(c2ncccn2)CC1
CCOc1ccc(C(=O)N2CCc3ccccc32)cc1
O=C(NCCNc1ccccc1[N+](=O)[O-])c1cc(F)c(F)cc1Cl
Cc1cc2oc3ccc(NCCC4CCCN4C)cc3c(=O)c2cc1C (stereo not drawn)
CS(=O)(=O)c1ccc2nc(NC(=O)c3ccccc3)sc2c1
CC1Cc2ccccc2N1C(=O)c1ccc(Br)o1 (stereo not drawn)
CCNC(=O)CC1C(=O)N(c2ccc(F)cc2)C(=O)N1CCc1ccc(OC)cc1 (stereo not drawn)
COc1ccc(C(=O)CCNc2ccc(F)cc2)cc1
CCN1CCN(c2ccc(S(=O)(=O)N3CCCCC3)cc2NC(=O)/C=C/c2cccc(OC)c2OC)CC1
Cc1ccc(NC(=O)c2ccccc2)cc1
COc1ccccc1N1CCN(/N=C/c2ccc([N+](=O)[O-])cc2)CC1
N/C(=N\OC(=O)c1ccc([N+](=O)[O-])cc1)c1ccc(Br)cc1
Cc1ccccc1C(=O)O/N=C(\N)c1ccc([N+](=O)[O-])cc1
O=C(Nc1ccc(-c2cn3c(n2)SCC3)cc1)c1ccco1
Cc1ccc(CC(=O)Nc2ccc(Cl)cn2)cc1
O=C(N/N=C/C=C/c1ccccc1)c1ccccn1
CC(=O)COc1ccc2cc(-c3ccccc3)c(=O)oc2c1
O=C(NC1=NCCS1)c1ccc(Cl)c(Cl)c1
COc1ccc(NC(=O)C2COc3ccccc3O2)cc1 (stereo not drawn)
Cc1ccc(Nc2nnc(-c3ccccc3N)o2)cc1C
COCc1cc(C)nc2sc(C(=O)Nc3cccc(OC)c3)c(N)c12
COc1ccc(/C=C/C(=O)NC(=S)N2CCN(c3ccccc3OC)CC2)cc1
c1cnc(SCCOc2ccc3c(c2)CCC3)nc1
O=C(Nc1ccccn1)c1ccc(Br)s1
Cc1cc(N2CCOCC2)n2ncc(-c3ccccc3Cl)c2n1
CC(=C/c1ccco1)/C=N/N1CCN(c2ccccc2)CC1
CCN(CC(=O)Nc1ccc2c(c1)OCCO2)C(=O)c1ccc([N+](=O)[O-])s1
Cc1ccc(NC(=O)c2cc(N3C(=O)C=CC3=O)ccc2N2CCOCC2)cc1Cl
CS(=O)(=O)N1CCN(c2nc3ccc(Cl)cc3s2)CC1
CCN(CC)C(=O)CCCOc1ccc(Cl)cc1Cl
O=C(Nc1ccccc1F)C(=O)Nc1cccc2ccccc12
COc1cc2ccccc2cc1C(=O)Nc1ccc(N2CCN(C)CC2)cc1
CCOc1ccc(N/C=C/C(=O)c2ccc(OC)c(OC)c2)cc1
CCOc1cccc(C(=O)NC2=NCCS2)c1
CCCOC(=O)c1ccc(NC(=O)C2CCCO2)cc1 (stereo not drawn)
O=[N+]([O-])c1cc(C(F)(F)F)ccc1NCCc1ccccn1
COc1cccc(NC(=O)c2cc3ccccc3cc2OC)c1
COc1cccc(NC(=O)c2cnn(-c3ccccc3)c2C)c1
Cc1cccc(OCC(=O)Nc2cccc(O)c2)c1
Cc1ccc(OCC(=O)Nc2cccc(C)n2)c(C)c1
